# This is one part of a sample in which hits are shown more often than they occur.
# Pf Dd2 growth – Plasmodium falciparum Dd2 growth inhibition; P. falciparum Dd2 growth, SYBR Green, 72 h; 120,000 compounds, 4.3% hits; Potency, µM (highest dose often 28.9 µM), for inactives: top-dose activity, negative = inhibition, hits mostly inhibitors; active = well fitted inhibition curve with a large enough effect;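 note: plate controls were DMSO vehicle for no effect and reference drug for full effect; nearly all actives have a fitted effect of over 65% in size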
#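 Infected erythrocytes (Dd2, 0.3% parasitemia, 2.5% hematocrit final) are added to compound in RPMI-1640/Albumax II medium, grown 72 h at 37C in low oxygen, then lysed with saponin/Triton-X containing SYBR Green and read by fluorescence.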
# Starred values were filed as active, the others as inactive; i = inactive; [ ] = dose if it differs, or a comment. Potency is the fitted concentration of half-maximal effect.
SMILES,Pf Dd2 growth
Cc1cccc(C(=O)Nc2sc3c(c2C(=O)Nc2ccccc2)CCC3)c1,33%
OC[C@]12CCCN[C@@H]1CCN(Cc1cccc(-c3ccccn3)c1)C2,i
CCOc1ccc(Nc2oc(/C=C/c3ccc(OC)c(OC)c3)nc2C#N)cc1,i
O=C1NC2(Cc3ccccc31)CN(Cc1c[nH]c3ccccc13)C2,-10%
CCN(CC)c1cc(CCC(=O)NCCc2ccccn2)ccn1,-13%
COc1ccc(-c2cc(C[C@H]3CNCC[C@H]3CC(=O)N3CCC(Cc4ccccc4)CC3)no2)cc1,7.9µM*
COc1ccc(C(=O)CC2(O)C(=O)N(Cc3ccccc3Cl)c3ccccc32)cc1 (stereo not given),9%
COc1ccc(/C=C/C(=O)Nc2nc3n(n2)C(c2ccccc2)C=C(c2ccccc2)N3)cc1 (stereo not given),7.9µM*
Cc1ccc(N2CC(c3noc(-c4ccccc4C)n3)CC2=O)cc1 (stereo not given),11%
Cc1c(CN(C)Cc2cccc3ncccc23)c(=O)n(-c2ccccc2)n1C,-4%
COCCn1c(=O)[nH]c2cc(C(=O)N3CCN(c4ccccc4)CC3)ccc2c1=O,-5%
CCCN1CCC2(CCN(C(=O)OC)CC2)Oc2ccccc21,i
Cc1ccc(NC(=O)N2CCC(CCNC(=O)C3(c4ccccc4)CC3)CC2)cc1F,i
Cc1cc(=O)[nH]c(NCCNc2cc(C3CC(N)C3)nc(N(C)C)n2)n1 (stereo not given),-13%
O=C1Nc2ccccc2CN(CC2CCOCC2)C12CCNCC2,13%
COc1ccc(C2C=C(c3ccccc3)Nc3nc(NS(=O)(=O)c4ccc(Cl)cc4)nn32)cc1 (stereo not given),4%
O=C1CCN(C(=O)CN2CCCCCC2)CCCC(c2nc(-c3cnccn3)no2)CCN1 (stereo not given),9%
Cc1nn(-c2ccccc2)c(C)c1[C@@H]1C=C[C@@H](NCc2ccc(F)cc2)C1,5µM*
Cc1ccccc1Oc1ncccc1CNC(=O)CCn1cnnc1,-17%
Cc1ccc(C(=O)N2CCCC(n3cc(-c4nc(C(C)C)no4)nn3)C2)cc1 (stereo not given),-18%
CCN1CCN(Cc2cn(-c3ccccc3F)nc2-c2cc(C)sc2C)CC1,11µM*
c1cc(-c2noc([C@@H]3CCCN3Cc3ncc[nH]3)n2)cc(N2CCOCC2)n1,13%[44.1 µM]
c1ccc(-c2nnc3ccc(N4CCc5ccccc5C4)nn23)nc1,i
CCCCc1ccc(NC(=O)CN2C(=O)NC(c3ccccc3OCC)C3=C2COC3=O)cc1 (stereo not given),0%
Cc1noc(-c2cn(C3CCN(C(=O)c4cccc(N(C)C)c4)CC3)nn2)n1,-15%
SMILES,Pf Dd2 growth
Cc1ccccc1-c1cc(O)c2c(c1)CN(C(=O)C1CCNCC1)CCO2,-25%
O=C1c2c(nc(CNc3cccc(F)c3)n2Cc2ccccc2)NCCN1CCN1CCOCC1,i
Cc1cccc(N(C)c2ccc3cc(S(=O)(=O)N4CCCC4)ccc3n2)c1,2%
CC(=O)N1CCC2(CC1)C(=NC1CCCC1)NC(=O)N2c1cc(F)cc(F)c1,-9%
O=C(C[C@@H]1C[C@H]2O[C@H](CNCc3ccccc3C(F)(F)F)[C@@H](O)[C@H]2O1)N1CCC(F)(F)C1,26%
Cc1nc(C(=O)N2CCC3(CCC(=O)N(CCc4cnc[nH]4)C3)CC2)cs1,29%
COc1cccc(Nc2sc(C(=O)c3ccc(F)cc3)c(N)c2C(=O)NCc2ccc(C)cc2)c1,10µM*
O=C(Nc1cccn2nc(C3CCC3)nc12)c1ccccn1,-25%
Fc1ccc2c(c1)nc1n2[C@@H](CNCc2ccncc2F)COC1,5%[44.1 µM]
COc1ccc(CNC(=O)C(N)c2c(C)n[nH]c2C)c(F)c1F (stereo not given),-15%
COc1cccc(C(=O)Nc2nc3ccc(S(=O)(=O)N4CCCC4)cc3s2)c1,-15%
COc1ccc(C(=O)N2CCN(C(=O)COc3ccc(Br)cc3)CC2)cc1OC,36%
Cc1ccc(CNC(=O)CN2C(=O)C(c3ccccc3)=NC23CCCCCC3)cc1,i
COc1cc(=O)n2c(c1C(=O)Nc1ccc(Br)cc1F)CCCC2,-5%
CC(C)C1CNC(Cc2ccccc2)CN1C(=O)OC(C)(C)C (stereo not given),8.9µM*
CC(C)(C)OC(=O)N1CCC(c2c(C(=O)N3CCN(c4ncccn4)CC3)cnn2-c2cccc(F)c2)CC1,8%
CCN(CC)CCCNC(=O)c1ccc2nc(N3CCCCC3)sc2c1,-9%
O=C(NC1CCCc2c1[nH]c1ccccc21)c1ccccn1 (stereo not given),-20%
CCNC(=O)CN1C(=O)NC(CCc2ccccc2)(C2CCNCC2)C1=O (stereo not given),-13%
COC(=O)[C@]1(C)N[C@H](c2cc(F)c(OC)c(Cl)c2)[C@@H]2C(=O)N(C)C(=O)[C@@H]21,9%
CCOc1ccccc1C1NC(=O)N(CC(=O)Nc2ccc(F)cc2F)C2=C1C(=O)OC2 (stereo not given),i
Cc1ccc(C)c(S(=O)(=O)c2cn(C)c3cc(N4CCCCC4C)c(F)cc3c2=O)c1 (stereo not given),11µM*
Cc1ccc(NC(=O)N2CCC(CCNC(=O)c3n[nH]c4ccccc34)CC2)cc1F,4µM*
CC(=O)N1CCC(N2CCC[C@H]2c2nc(-c3ccc(-n4ccnc4)nc3)no2)CC1,-21%[44.1 µM]
COc1ccccc1CNC(=O)Cn1c(=O)ccc2cc(S(=O)(=O)N3CCC(C)CC3)ccc21,11%
SMILES,Pf Dd2 growth
Cc1nc(C(=O)N2CCC(Cc3nncn3-c3ccccc3)CC2)cs1,-6%
CCN(CC)CCCNC(=O)c1nn(C)c2c1CSc1ccccc1-2,5.6µM*
COc1ccccc1CN1COc2ccc3c(C)cc(=O)oc3c2C1,7.1µM*
COc1ccccc1Cn1c(CNS(=O)(=O)c2c(C)cc(C)cc2C)nc2cccnc21,13µM*
COc1ccccc1-c1ccnc(N[C@H]2CO[C@H]3[C@@H]2OC[C@@H]3NS(=O)(=O)c2ccc(NC(C)=O)cc2)n1,i
O=C(Cn1ncc2c3ccccc3n(Cc3cccc(Cl)c3)c2c1=O)N1CCCCCC1,8.9µM*
O=C(NC1CC(=O)N(c2ccccc2)C1)c1ccc(S(=O)(=O)N2CCOCC2)cc1 (stereo not given),i
COc1cccc(CC(=O)Nc2ccc3c(c2)CN(Cc2ccccc2Cl)C(=O)C(C)O3)c1 (stereo not given),-3%
Cc1cccc(CNC(=O)c2oc3c(c2C)-c2nn(Cc4ccccc4Cl)cc2CC3)c1,-25%
COCc1nc(C2CC(NC(=O)CN3C(=O)CN(C)C3=O)C2)cc(=O)[nH]1 (stereo not given),-12%
COCCNC(=O)C1N(C(C)C)C(=O)C12CCCCC2 (stereo not given),-7%
CN(Cc1cccnc1)c1nc2c(c(=O)[nH]1)CCN(CCc1ccccc1)CC2,25%[5.79 µM]
COCCNC(=O)[C@@H]1C[C@H](Oc2ccccc2)CN1C(=O)c1ccc(OC)cc1OC,16%
O=C(Nc1ccccc1CCc1ccccn1)C1CCN(c2cnn(Cc3ccccc3)c(=O)c2)C1 (stereo not given),4.5µM*
Cc1nnc(C2CCCCCN2S(=O)(=O)c2cccnc2)o1 (stereo not given),i
CCN1CCC(N(Cc2ccc(F)cc2)C(=O)Nc2ccc(C)c(F)c2)CC1,11µM*

# Screening data (PubChem BioAssay)
